From PubChem BioAssay come the findings set out here.

Values without a mark were called inactive. For some of these results: Entries with a potency or affinity are not part of this list. Calls of active or inactive are those of the source. Unless noted, no rule for the calls is given here.

The nature of test [1]: antimalarial activity against Dd2 strain (AID 2302;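 active = growth inhibition above 50% at the single 2 µM test dose, taken to imply half-maximal potency below 2 µM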;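 also: 0% = DMSO untreated growth and 100% = chloroquine plus artemisinin killed control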). Particulars: P. falciparum Dd2 in RBCs, LDH growth readout, 72 h; at 2 µM; stronger effect = higher value.
A short description of test [2]: human hepatoma cell viability loss – ATP luminescence, cytotoxicity control for P. falciparum antimalarial project, primary screen (AID 2303;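 active = inhibition above 50%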;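 also: 0% = DMSO wells and 100% = digitonin-killed cells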). Particulars: HepG2 viability, 24-48 h, at 10 µM, stronger effect = higher value.
Test [3] deals with L-lactate dehydrogenase (Plasmodium falciparum (isolate CDC / Honduras)) (UniProt Q27743). Nature of the test: PfLDH activity inhibition – cell lysate, 3D7 strain, counter-screen for P. falciparum growth inhibition project (AID 2304).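 Also: 0% = vehicle and 100% = reference inhibitor.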 Particulars: P. falciparum 3D7 crude extract, LDH APAD/NBT absorbance; at 2 µM; stronger effect = higher value. Background: A counterscreen serves to expose hits that act by an unwanted route or on another target.
Sequence of L-lactate dehydrogenase (Plasmodium falciparum (isolate CDC / Honduras)) (Q27743 whole entry, looked up): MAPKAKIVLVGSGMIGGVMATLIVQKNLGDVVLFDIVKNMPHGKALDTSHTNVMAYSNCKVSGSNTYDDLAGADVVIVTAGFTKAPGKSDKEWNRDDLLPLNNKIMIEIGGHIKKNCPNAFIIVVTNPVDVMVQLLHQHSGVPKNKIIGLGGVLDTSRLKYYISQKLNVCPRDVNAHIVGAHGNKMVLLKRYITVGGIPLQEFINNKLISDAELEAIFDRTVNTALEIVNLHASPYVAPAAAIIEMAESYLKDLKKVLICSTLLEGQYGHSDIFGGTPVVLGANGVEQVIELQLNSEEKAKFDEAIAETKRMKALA

A short description of test [4]: inhibition of 3D7 malaria parasite growth – strain 3D7 (AID 2306).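 Also: 0% = DMSO wells and 100% = chloroquine plus artemisinin control wells.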 Particulars: P. falciparum 3D7 erythrocytic growth, LDH absorbance, 72 h; at 2 µM; stronger effect = higher value.
In test [5] the target is Calcium-dependent protein kinase 1 (Plasmodium falciparum (isolate 3D7)) (UniProt P62344). Nature of the test: PfCDPK1 kinase inhibitors, biochemical, TCAMS library (AID 1159585; cut-off not given, nearly all actives have IC50 up to about 0.98 µM;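 also: inhibitors leave more ATP so luminescence rises with inhibition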). Particulars: recombinant PfCDPK1, Kinase-Glo ATP depletion luminescence.
Sequence of Calcium-dependent protein kinase 1 (Plasmodium falciparum (isolate 3D7)) (P62344 whole entry, looked up): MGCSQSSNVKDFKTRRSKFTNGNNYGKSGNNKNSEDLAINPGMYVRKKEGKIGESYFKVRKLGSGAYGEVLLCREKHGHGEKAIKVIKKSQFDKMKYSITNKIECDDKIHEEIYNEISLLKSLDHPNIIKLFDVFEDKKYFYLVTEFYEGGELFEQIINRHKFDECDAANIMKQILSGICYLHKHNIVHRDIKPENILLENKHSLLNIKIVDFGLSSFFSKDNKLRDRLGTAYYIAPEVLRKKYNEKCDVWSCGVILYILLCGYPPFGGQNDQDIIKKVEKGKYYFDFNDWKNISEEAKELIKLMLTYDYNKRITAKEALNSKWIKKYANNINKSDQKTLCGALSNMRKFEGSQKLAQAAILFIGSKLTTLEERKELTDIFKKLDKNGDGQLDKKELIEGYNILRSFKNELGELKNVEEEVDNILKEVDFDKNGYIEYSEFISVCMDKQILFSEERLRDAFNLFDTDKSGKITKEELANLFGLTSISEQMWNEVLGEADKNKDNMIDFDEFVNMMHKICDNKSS
Test [6] addresses Plasmodium falciparum protein kinase 6 (PK6, PF3D7_1337100) (UniProt Q8IDW1). Nature of the test: PfPK6 kinase inhibitors, biochemical, TCAMS library (AID 1159586). Particulars: recombinant PfPK6, Kinase-Glo ATP depletion luminescence.
The target in test [7] is Protein kinase 7 (PK7), Plasmodium falciparum 3D7 (PF3D7_0213400) (UniProt Q7YTF7). The experiment in a line: inhibition of Plasmodium PK7 catalytic activity – biochemical, TCAMS antimalarial set, Kinase-Glo luminescence (AID 1159587). Particulars: recombinant PfPK7, Kinase-Glo ATP depletion luminescence. For orientation: In Kinase-Glo more light means more ATP remaining.
Sequence of Protein kinase 7 (PK7), Plasmodium falciparum 3D7 (PF3D7_0213400) (Q7YTF7 1-343): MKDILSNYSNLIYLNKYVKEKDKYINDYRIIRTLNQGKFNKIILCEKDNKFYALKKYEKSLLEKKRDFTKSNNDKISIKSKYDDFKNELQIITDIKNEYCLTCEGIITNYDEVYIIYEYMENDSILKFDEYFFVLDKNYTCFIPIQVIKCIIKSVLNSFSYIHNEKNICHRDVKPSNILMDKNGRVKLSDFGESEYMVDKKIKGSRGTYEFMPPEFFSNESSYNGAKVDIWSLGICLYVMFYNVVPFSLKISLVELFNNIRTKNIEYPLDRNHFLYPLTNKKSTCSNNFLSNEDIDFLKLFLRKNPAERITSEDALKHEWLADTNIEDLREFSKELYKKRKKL
The target of test [8] is Calcium-dependent protein kinase 4 (Plasmodium falciparum (isolate 3D7)) (UniProt Q8IBS5). Nature of the test: PfCDPK4 kinase inhibitors, biochemical, TCAMS library (AID 1159588; cut-off not given, nearly all actives have IC50 up to about 0.91 µM). Particulars: recombinant PfCDPK4, Kinase-Glo ATP depletion luminescence.
Sequence of Calcium-dependent protein kinase 4 (Plasmodium falciparum (isolate 3D7)) (Q8IBS5 whole entry, looked up): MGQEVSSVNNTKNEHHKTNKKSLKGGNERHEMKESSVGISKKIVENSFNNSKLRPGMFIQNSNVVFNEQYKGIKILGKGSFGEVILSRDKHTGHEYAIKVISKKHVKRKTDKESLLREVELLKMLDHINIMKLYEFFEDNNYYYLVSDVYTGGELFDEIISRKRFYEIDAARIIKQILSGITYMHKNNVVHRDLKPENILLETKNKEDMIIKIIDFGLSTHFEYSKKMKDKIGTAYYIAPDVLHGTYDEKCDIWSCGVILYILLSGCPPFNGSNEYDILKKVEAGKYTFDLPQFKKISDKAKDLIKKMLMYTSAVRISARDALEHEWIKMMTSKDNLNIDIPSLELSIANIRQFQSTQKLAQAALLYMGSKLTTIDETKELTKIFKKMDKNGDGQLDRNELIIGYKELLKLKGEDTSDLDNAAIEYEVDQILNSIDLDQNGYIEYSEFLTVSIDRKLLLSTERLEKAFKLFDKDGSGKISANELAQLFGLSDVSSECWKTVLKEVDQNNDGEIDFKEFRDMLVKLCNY

Sequence of Plasmodium falciparum protein kinase 6 (PK6, PF3D7_1337100) (Q8IDW1 1-305): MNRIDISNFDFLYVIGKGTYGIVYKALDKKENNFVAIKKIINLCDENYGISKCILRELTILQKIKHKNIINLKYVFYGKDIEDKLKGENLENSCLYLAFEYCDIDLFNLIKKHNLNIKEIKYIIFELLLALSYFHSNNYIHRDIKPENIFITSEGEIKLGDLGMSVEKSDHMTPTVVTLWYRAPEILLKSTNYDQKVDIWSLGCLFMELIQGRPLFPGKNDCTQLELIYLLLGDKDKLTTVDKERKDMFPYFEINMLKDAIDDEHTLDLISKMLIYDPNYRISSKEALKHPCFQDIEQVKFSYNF

The inhibition is the change of the read-out against control, counted positive when it falls. In the case of `Nc1c(Cl)cc(C(O)CNCCCCCCOCCC=C2CCOCC2)cc1Cl` (stereo not given), the growth inhibition in test [1] is 9%; in test [4], 100% (active). The inhibition in test [2] was 7%; in test [3], 0%. Also, the result in test [5], in test [6], in test [7] and in test [8] was inactive.
On to `O=C(Cn1c(=O)cnc2ccccc21)Nc1cccc(C(=O)Nc2cccc(C(F)(F)F)c2)c1`, for which the growth inhibition in test [1] was 66% (active); in test [4], 90% (active). The inhibition in test [2] is -12%; in test [3] it was 3%. The outcome in test [5], in test [6], in test [7] and in test [8] was inactive.
Take `O=C(Nc1ccc(F)c(C(F)(F)F)c1)NC1CCN(CCCCCNC(=O)[C@@H]2C[C@H]2c2ccc(Cl)c(Cl)c2)CC1`: the growth inhibition was 16% in test [1] and 100% (active) in test [4]. Moreover, the inhibition was 96% (active) in test [2] and 0% in test [3]. Moreover, the result in test [5], in test [6], in test [7] and in test [8] was inactive.
On to `O=C(NC1CCN(CCN2CCC(c3c[nH]c4ccccc34)CC2)CC1)c1ccc(-c2ccc(C(F)(F)F)cc2)cc1`, for which the growth inhibition in test [1] was 100% (active); in test [4] it was 99% (active). Besides, the inhibition was 100% (active) in test [2] and 4% in test [3]. Besides, the result in test [5], in test [6], in test [7] and in test [8] was inactive.
Regarding `CC(C)C[C@H](NC(=O)c1ccc(OCCN2CCOCC2)cc1)C(=O)NC(/C=N/N1CCCC1=O)C(C)C` (stereo not given in full), the values for the growth inhibition in test [1] and in test [4] were 81% (active) and 90% (active), respectively. In addition, the inhibition in test [2] was 3%; in test [3], -2%. In addition, the outcome in test [5], in test [6], in test [7] and in test [8] was inactive.
For `NC1=NC(c2ccccc2)N(OCc2ccccc2)C(N)=N1` (stereo not given), the figures for the growth inhibition in test [1] and in test [4] were 21% and 96% (active), respectively. Also, the inhibition in test [2] was 5%; in test [3] it was -6%. Moreover, the outcome in test [5], in test [6], in test [7] and in test [8] was inactive.
On to `CCCCCC(=O)N1CCOC(CCN2CCC(c3ccccc3)CC2)(c2ccc(Cl)c(Cl)c2)C1` (stereo not given), for which the growth inhibition in test [1] is 51% (active); in test [4], 89% (active). For the same molecule, the inhibition was 17% in test [2] and 1% in test [3]. Also, the result in test [5], in test [6], in test [7] and in test [8] was inactive.
Consider `COc1ccccc1Oc1c(N(C)S(=O)(=O)c2ccc(C(C)C)cc2)nc(C(F)(F)F)nc1N(C)S(=O)(=O)c1ccc(C(C)C)cc1`, for which the growth inhibition was 98% (active) in test [1] and 94% (active) in test [4]. Also, the figures for the inhibition in test [2] and in test [3] were 4% and -6%, respectively. Also, the result in test [5], in test [6], in test [7] and in test [8] was inactive.
In the case of `N#Cc1ccc(-c2cnc3ccc(NCc4ccc(S(N)(=O)=O)cc4)nn23)cc1`, the growth inhibition was 100% (active) in test [1] and 98% (active) in test [4]. For the same molecule, the inhibition is 7% in test [2] and 5% in test [3]. The result in test [5], in test [6], in test [7] and in test [8] was inactive.
As to `O=S(=O)(NC1=NCCC1)c1cccc(Nc2nc(C(F)(F)F)nc3ccccc23)c1`, the growth inhibition in test [1] is 8%; in test [4], 83% (active). Also, the inhibition in test [2] was 6%; in test [3], 0%. The result in test [5], in test [6], in test [7] and in test [8] was inactive.
Consider `COc1cc(CNCCCNc2cc(=O)c3ccccc3[nH]2)c2c(c1)C(C)CN2C(=O)OC(C)(C)C` (stereo not given), for which the growth inhibition in test [1] was 87% (active); in test [4], 96% (active). Besides, the inhibition in test [2] was -5%; in test [3], 2%. In addition, the result in test [5], in test [6], in test [7] and in test [8] was inactive.
`O=C(CCc1cnc[nH]1)Nc1cccc(-c2ccc(-c3nc4ccc(F)cc4[nH]3)s2)c1`: the growth inhibition is 69% (active) in test [1] and 101% (active) in test [4]. The inhibition was 17% in test [2] and -3% in test [3]. The result in test [5], in test [6], in test [7] and in test [8] was inactive.
Regarding `CCOC(=O)NC1=NC(C)(C)N(OCCCOc2cc(Cl)c(Cl)cc2Cl)C(N)=N1`, the growth inhibition in test [1] is 94% (active); in test [4], 97% (active). Besides, the inhibition in test [2] was 63% (active); in test [3], -2%. For the same molecule, the outcome in test [5], in test [6], in test [7] and in test [8] was inactive.
For `Cc1cnc2ccc(NS(=O)(=O)c3ccc4c(Cl)cccc4c3)cc2c1N1CCNCC1`, the growth inhibition in test [1] was 3%; in test [4], 101% (active). In addition, the inhibition in test [2] was 24%; in test [3], 1%. Also, the outcome in test [5], in test [6], in test [7] and in test [8] was inactive.
As for `COc1ccc2nc(C)cc(Nc3ccc(Oc4ccc5ccccc5c4Cl)c(Cl)c3)c2c1`, the growth inhibition in test [1] was 98% (active); in test [4], 100% (active). Besides, the results for the inhibition in test [2] and in test [3] were 32% and 7%, respectively. Also, the result in test [5], in test [6], in test [7] and in test [8] was inactive.
For `CCN(CC)CCN(Cc1ccc(-c2ccc(C(F)(F)F)cc2)cc1)C(=O)Cn1c(CCc2cccc(F)c2F)nc(=O)c2cc(C)ccc21`, the growth inhibition was 43% in test [1] and 95% (active) in test [4]. In addition, the inhibition in test [2] was 19%; in test [3], 0%. Also, the outcome in test [5], in test [6], in test [7] and in test [8] was inactive.
In the case of `CC(C)CNCc1cccc(-c2cccc(CN(CCCN3CCN(C)CC3)C(=O)Nc3ccccc3)c2)c1`, the growth inhibition in test [1] was 76% (active); in test [4] it was 95% (active). Besides, the inhibition in test [2] was 25%; in test [3], 1%. Besides, the result in test [5], in test [6], in test [7] and in test [8] was inactive.
Turning to `CN1CCN(c2ccnc3cc4ccccc4cc23)CC1`, the growth inhibition in test [1] was 49%; in test [4], 93% (active). Also, the inhibition is 11% in test [2] and -9% in test [3]. Moreover, the result in test [5], in test [6], in test [7] and in test [8] was inactive.
Turning to `c1ccc2c(NCCCCCCNc3ccnc4ccccc34)ccnc2c1`, the results for the growth inhibition in test [1] and in test [4] were 12% and 100% (active), respectively. Besides, the inhibition in test [2] is 43%; in test [3], 5%. Moreover, the result in test [5], in test [6], in test [7] and in test [8] was inactive.
Take `CCC1(c2ccccc2)N=C(N)N(CCCc2ccccc2)C1=O` (stereo not given): the figures for the growth inhibition in test [1] and in test [4] were 96% (active) and 90% (active), respectively. In addition, the values for the inhibition in test [2] and in test [3] were 17% and 1%, respectively. The result in test [5], in test [6], in test [7] and in test [8] was inactive.
